Test results: paper PMC9838217, “Structure of SALL4 zinc finger domain reveals link between AT-rich DNA binding and Okihiro syndrome”
Changes are numbered by the printed parent chain.

What was measured:
Assay in all cases: HT-SELEX; high values mean tight binding
Conditions in all cases: protein: recombinant; vector His6-GST; dsDNA, one strand shown
SALL4 ZFC4 WT (HT-SELEX) = target: T1, SALL4 ZFC4 WT (HT-SELEX) (Mus musculus, UniProt Q8BX22 870-940)
T1 sequence: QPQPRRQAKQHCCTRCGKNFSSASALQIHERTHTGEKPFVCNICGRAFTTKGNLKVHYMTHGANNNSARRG
In short: (§1)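 A 100 µl reaction of 10 mM Tris–HCl pH 7.5, 50 mM NaCl, poly(dI-dC) and DTT held purified recombinant mouse SALL4 zinc finger cluster 4 (residues 870–940, 1 µg) and library DNA (1.5 µg first cycle, 200 ng later) for 10 min at room temperature. Complexes captured on Ni2+ beads were washed, PCR-amplified and reselected for up to 6 cycles, in triplicate, then MiSeq-sequenced and scanned for 6-mers. Binding signal is the read fraction of each canonical k-mer expressed as fold change over the initial random library.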

[1] = target: T2, SALL4 ZFC4 R900W (HT-SELEX) (Mus musculus, UniProt Q8BX22 870-940, R900W)
T2 sequence: T1 sequence with R31W
In short: as §1

[2] = target: T3, SALL4 ZFC4 G921D (HT-SELEX) (Mus musculus, UniProt Q8BX22 870-940, G921D)
T3 sequence: T1 sequence with G52D
In short: as §1

Sequence	binding signal (SALL4 ZFC4 WT (HT-SELEX)) [fold-change vs cycle 0]	binding signal [1] [fold-change vs cycle 0]	binding signal [2] [fold-change vs cycle 0]
ATTCGA	1.07 ± 0.0464	1.15 ± 0.0515	1.2 ± 0.0363
ACTGGG	0.468 ± 0.0365	0.547 ± 0.0062	0.615 ± 0.0193
AGTACT	1.32 ± 0.0981	1.45 ± 0.094	1.4 ± 0.116
TCATCA	1.46 ± 0.0322	1.56 ± 0.0457	1.49 ± 0.0698
ACAATG	1.23 ± 0.0338	1.34 ± 0.0389	1.32 ± 0.0407
CACACA	0.666 ± 0.03	0.777 ± 0.0199	0.826 ± 0.0389
GAGTGC	0.332 ± 0.0145	0.398 ± 0.019	0.554 ± 0.055
CATAAC	1.83 ± 0.124	1.43 ± 0.0541	1.37 ± 0.0667
ATGAGG	0.907 ± 0.0235	1.03 ± 0.0436	1.06 ± 0.0374
AGGGGA	0.532 ± 0.0414	0.608 ± 0.0303	0.671 ± 0.0432
AGGTCG	0.312 ± 0.0215	0.372 ± 0.0129	0.511 ± 0.0677
GGGGGA	0.31 ± 0.0219	0.349 ± 0.0327	0.439 ± 0.0654
GTCATA	1.45 ± 0.0661	1.36 ± 0.05	1.34 ± 0.0974
AAGGCA	0.566 ± 0.0136	0.683 ± 0.00728	0.777 ± 0.0437
GCTAGA	0.636 ± 0.0274	0.746 ± 0.0225	0.8072 ± 0.00258
TAACGA	1.27 ± 0.0588	1.31 ± 0.0864	1.26 ± 0.0862
AGACTC	0.806 ± 0.0153	0.928 ± 0.0387	1.01 ± 0.0334
AGCAAG	0.735 ± 0.0328	0.837 ± 0.0375	0.888 ± 0.035
GGGTCA	0.435 ± 0.0224	0.513 ± 0.0178	0.619 ± 0.0472
ACATAC	1.3 ± 0.0628	1.4 ± 0.0493	1.33 ± 0.0922
AGAGCA	0.756 ± 0.0413	0.893 ± 0.0729	0.98 ± 0.0193
CCTTCA	0.899 ± 0.0192	1.05 ± 0.0389	1.06 ± 0.0107
